Screening results: PubChem BioAssay, The Scripps Research Institute Molecular Screening Center
NR5A2 inv ag = LRH-1 (NR5A2) inverse agonists, primary screen, cell-based, luminescence, HEK293T, StAR-luciferase reporter; inhibition, % at 3.6 µM; LRH-1 transfected, 24 h; 360,000 tested, 0.13% active;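 active = inhibition above the mean inhibition of all tested compounds plus 3 SD, cut at about 73% in these data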
SRC2 inh = inhibition of GAL4-SRC2 driven luciferase reporter, primary screen, SRC2 inhibitor project, cell-based, luminescence; 370,000 tested, 0.17% active; HEK293 GAL4-SRC2 luciferase reporter; inhibition, % at 9 µM; Nuclear receptor coactivator 2 (Homo sapiens), Q15596;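 active = inhibition above the mean inhibition of all tested compounds plus 3 SD, set per campaign, cut at about 52% in these data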
COUP-TFII inh = NR2F2 transcriptional activity inhibitors, primary screen, cell-based, luciferase reporter, HEK293T, luminescence | 370,000 tested, 0.7% active | AID 686940, 2013 | inhibition, % at 8.6 µM | COUP transcription factor 2 (Homo sapiens), P24468 | HEK293T NGFI-A luciferase reporter;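 active = inhibition above a per-plate cutoff, mean inhibition of test wells between control levels plus 3 SD, cut at about 38% in these data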;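 note: cells cotransfected with COUP-TFII expression vector driving the NGFI-A reporter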
Target sequence (P24468 whole entry, looked up): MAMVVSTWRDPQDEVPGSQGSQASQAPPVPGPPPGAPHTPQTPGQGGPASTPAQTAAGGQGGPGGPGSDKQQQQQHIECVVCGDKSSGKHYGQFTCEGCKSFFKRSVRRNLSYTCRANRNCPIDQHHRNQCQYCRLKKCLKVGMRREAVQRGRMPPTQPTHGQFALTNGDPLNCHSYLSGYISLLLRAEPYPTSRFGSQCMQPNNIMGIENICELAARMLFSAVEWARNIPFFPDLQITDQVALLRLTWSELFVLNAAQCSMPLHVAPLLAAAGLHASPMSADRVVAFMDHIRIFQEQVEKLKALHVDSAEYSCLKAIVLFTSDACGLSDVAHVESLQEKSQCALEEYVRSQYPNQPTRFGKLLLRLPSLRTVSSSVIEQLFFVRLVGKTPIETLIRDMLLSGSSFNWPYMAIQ
NCOA1 inh = SRC1 coactivator transcriptional activity inhibitors, primary screen, cell-based, luminescence; HEK293 GAL4-SRC1 luciferase reporter; inhibition, % at 3.6 µM; 360,000 tested, 0.12% active; AID 588354, 2011;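 active = inhibition above the campaign mean plus 3 SD, with each screening campaign given its own cutoff, cut at about 60% in these data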
GalR3 antag = GalR3 antagonists in HEK293 cells, primary screen, cell-based, fluorescence readout; 360,000 tested, 0.44% active; inhibition, % at 3 µM; AID 651719, 2012; HEK293 GalR3-CNG cAMP membrane potential fluorescence; galR3 body fused to GalR1 C-terminus; Galanin receptor type 3 (Homo sapiens), O60755;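 active = inhibition above the screen-wide average plus 3 SD, cut at about 13% in these data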;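 note: forskolin and galanin both at EC90 stimulate the cells; cAMP rise reported by CNG channel membrane potential dye signal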
Target sequence (O60755 1-299 limits assumed): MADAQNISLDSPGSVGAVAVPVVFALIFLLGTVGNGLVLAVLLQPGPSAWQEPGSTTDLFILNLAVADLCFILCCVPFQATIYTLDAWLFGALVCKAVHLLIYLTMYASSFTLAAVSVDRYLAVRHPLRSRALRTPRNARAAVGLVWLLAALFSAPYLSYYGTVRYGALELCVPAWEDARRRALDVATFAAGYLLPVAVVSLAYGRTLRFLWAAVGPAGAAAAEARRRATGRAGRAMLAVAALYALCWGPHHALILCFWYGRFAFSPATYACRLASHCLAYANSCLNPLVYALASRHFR
SRC3 inh = SRC3 coactivator transcriptional activity inhibitors, primary screen, cell-based, luminescence | Nuclear receptor coactivator 3 (Homo sapiens), Q9Y6Q9 | HEK293 GAL4-SRC3 luciferase reporter | inhibition, % at 3.6 µM | 360,000 tested, 0.17% active | AID 588352, 2011;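 active = inhibition above a per-campaign cutoff, the mean of all compounds plus 3 SD, cut at about 60% in these data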;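 note: higher means less SRC3-driven luciferase light from the GAL4 reporter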
Each line names hits and unclear results; the compound was inactive in the other large screens; ! = not active in a repeat. In the library only some 1.1% were active in any assay of this set; here they are far more common.

Cc1ccc(-c2csc(NC(=O)c3cc([N+](=O)[O-])ccc3N3CCOCC3)n2)cc1	none
CCCOC(=O)c1ccc(Oc2cn[nH]c2-c2ccc(O)cc2O)cc1	none
CCc1nnc2n1N=C(c1ccc(Br)cc1)CS2	none
CS(=O)(=O)N1CCN(c2ccc([N+](=O)[O-])cc2F)CC1	none
CCn1c(SCC(=O)Nc2cccc3ccccc23)nnc1-c1cccs1	none (no result: NR5A2 inv ag, NCOA1 inh, GalR3 antag, SRC3 inh)
CC1CCC(C(C)C)C(OC(=O)Cn2c(-c3ccc(F)cc3)[n+](C)c3ccccc32)C1 (stereo unspecified)	SRC3 inh 67.0
CN(C)c1ccc(/C=C/c2ccc3ccccc3[n+]2C)cc1	NR5A2 inv ag 97, COUP-TFII inh 72, NCOA1 inh 63, SRC3 inh 70
C[C@@]12C(=O)OC(=O)[C@]1(C)C1CCC2O1	SRC2 inh 61.5, COUP-TFII inh 66.0, SRC3 inh 70.9
NC(=O)c1cc2ccncc2c2ccccc12	SRC2 inh 56.3, NCOA1 inh 81.5, SRC3 inh 64.9
CCN(CC)c1ncnc2c1[nH]c1ccccc12	none
Cc1ccc(-c2nc(NC(=O)c3nn(C)cc3[N+](=O)[O-])sc2C)cc1	SRC2 inh 52
CN(C)S(=O)(=O)c1ccc(-c2csc(N/N=C/c3ccco3)n2)cc1	SRC3 inh 73.3
O=C(OCc1ccccc1)c1ccc(NCc2cc(O)ccc2O)cc1	SRC2 inh 83, COUP-TFII inh 56
CC[C@@]1(O)C(=O)OCc2c1cc1n(c2=O)Cc2cc3c(CN(C)C)c(O)ccc3nc2-1	NR5A2 inv ag 86.2, SRC3 inh 71.1 (no result: GalR3 antag)
Cc1csc2c(N3CCN(S(=O)(=O)c4ccc(Cl)cc4)CC3)ncnc12	none
C[n+]1c2cc(N)ccc2cc2ccc(N)cc21	NR5A2 inv ag 73.6!
Cc1nc2c(O)c3c(c(O)c2nc1C)C1C=CC3CC1	NR5A2 inv ag 94.7, SRC2 inh 61.7, NCOA1 inh 88.7, SRC3 inh 90.6
Cc1ccc(N(Cc2cc(=O)[nH]c3ccccc23)C(=O)CCl)c(C)c1	SRC2 inh 68.6
O=S1(=O)c2ccc(Br)cc2OC[C@@H](Cc2ccccc2)N1Cc1cn(CCC2OCCO2)nn1	none (no result: NR5A2 inv ag, NCOA1 inh, GalR3 antag, SRC3 inh)
Cc1ccc(C(C)C)c(OCc2ccc(C(=O)N/N=C/c3cccc(O)c3O)cc2)c1	SRC2 inh 73, SRC3 inh 65
FC(F)(F)c1ccccc1C(C#Cc1ccccc1)NCc1ccc2c(c1)OCO2 (stereo unspecified)	none (no result: NR5A2 inv ag, NCOA1 inh, GalR3 antag, SRC3 inh)
Cc1c(C(=O)N(Cc2ccc(F)cc2)C2CCS(=O)(=O)C2)oc2ccccc12 (stereo unspecified)	NR5A2 inv ag 94.2
O=[N+]([O-])c1ccc(O)c(/C=N/Nc2nc3ccccc3[nH]2)c1	NR5A2 inv ag 91, SRC3 inh 64
CC(=O)O[C@@H]1C[C@H]2C(C)(C)C(=O)C=C[C@]2(C)[C@H]2CC[C@@]3(C)[C@H](c4ccoc4)OC(=O)[C@H]4O[C@]43[C@@]21C	SRC2 inh 52.3
Cc1occc1-c1nnc(SCC(=O)NCCc2ccccc2)o1	none
O=C(Nc1cccc(C(F)(F)F)c1)OCCCN1CCC2(CCC(c3ccccc3)CC2)C1=O (stereo unspecified)	none (no result: NR5A2 inv ag, NCOA1 inh, GalR3 antag, SRC3 inh)
CC(=O)c1ccc(NCCCN2CCC(C(O)(c3ccccc3)c3ccccc3)CC2)cc1	none (no result: NR5A2 inv ag, NCOA1 inh, GalR3 antag, SRC3 inh)
COc1cc(/C=N/NC(=O)c2ccc(COc3cc(C)ccc3C(C)C)cc2)cc(OC)c1O	SRC2 inh 62
CCOC(=O)N1CCN(C(=O)C[C@H]2C[C@@]3(C(=O)OC)C(=C[C@H](C4CCCC4)O[C@@H]3C)N(Cc3cccc4ccccc34)C2=O)CC1	none (no result: NR5A2 inv ag, NCOA1 inh, GalR3 antag, SRC3 inh)
Cc1ccc2cccc(NS(=O)(=O)c3ccccc3)c2n1	SRC2 inh 74.8 (no result: NR5A2 inv ag, NCOA1 inh, SRC3 inh)
c1ccc(-c2cccc(-c3ccccn3)n2)nc1	NR5A2 inv ag 97.6, NCOA1 inh 80.6, SRC3 inh 83.6 (no result: SRC2 inh, COUP-TFII inh, GalR3 antag)
O=S(=O)(c1ccc(Cl)cc1)N1CCCC1c1nc(-c2ccc(Cl)cc2)no1 (stereo unspecified)	SRC2 inh 95.0
Cc1c(C(=O)N(Cc2ccccc2)C2CCS(=O)(=O)C2)oc2ccccc12 (stereo unspecified)	none (no result: GalR3 antag)
COc1ccccc1NC1=C(N2CCCCC2)C(=O)c2ccccc2C1=O	NR5A2 inv ag 97, NCOA1 inh 74, SRC3 inh 80 (no result: SRC2 inh, COUP-TFII inh, GalR3 antag)
O=C(c1ccccc1)N1CC[C@H]2[C@H](CCCN2Cc2ccccc2)C1	none (no result: NR5A2 inv ag, NCOA1 inh, GalR3 antag, SRC3 inh)
CCN(CC)S(=O)(=O)c1ccc(N/N=C/c2ccc(O)cc2O)nc1	SRC3 inh 68.0
CCOc1ccc(OCc2cccc(C(=O)Nc3ccc(CN4CCCCC4)cc3)c2)cc1	none
COC(=O)[C@]12C[C@H](CC(=O)N3CCN(C(=O)c4ccco4)CC3)C(=O)N(Cc3ccccc3)C1=C[C@H](C1CCCC1)O[C@@H]2C	none (no result: NR5A2 inv ag, NCOA1 inh, SRC3 inh)
COC(=O)[C@]12C[C@H](CC(=O)NCCCCc3ccccc3)C(=O)N(CCC3=CCCCC3)C1=C[C@H](COCc1ccccc1)O[C@@H]2C	none (no result: NR5A2 inv ag, NCOA1 inh, SRC3 inh)
COC(=O)[C@]12C[C@H](CC(=O)NCc3ccc(OC)c(OC)c3)C(=O)N(Cc3cccc4ccccc34)C1=C[C@H](C(C)(C)C)O[C@@H]2C	none (no result: NR5A2 inv ag, NCOA1 inh, GalR3 antag, SRC3 inh)
COc1ccc(C(=O)Nc2nc3ccccc3s2)c(OC)c1	NR5A2 inv ag 92.7, SRC2 inh 92.8, COUP-TFII inh 99.3, NCOA1 inh 88.8, SRC3 inh 91.0
C=CCN1c2ccccc2Sc2cnccc21	none
CCCC(=O)OC12CCCN(C1)/C(=C/c1ccc(Cl)cc1)C2 (stereo unspecified)	none (no result: NR5A2 inv ag, NCOA1 inh, GalR3 antag, SRC3 inh)
O=C(/C=C/c1ccc(O)cc1)c1ccc(NC2=C(N3CCCCC3)C(=O)c3ccccc3C2=O)cc1	NR5A2 inv ag 76
CC(=O)Nc1ccc(NC(=O)c2ccc(-c3ccnn3C)c3ccoc23)cc1	SRC2 inh 53.5
Nc1nc(N)c2c(ccc3c2ccn3Cc2cccc([N+](=O)[O-])c2)n1	NCOA1 inh 65, SRC3 inh 64
CC(C)OC(=O)c1ccc(NCc2cc(O)ccc2O)cc1	SRC2 inh 60
CCCOc1ccc(C(=O)Nc2ccc(CN3CCOCC3)cc2)cc1	none
N=c1c2c(-c3ccccc3)c(-c3ccccc3)n(Cc3ccco3)c2ncn1CCO	SRC3 inh 62.8
CC(=C/c1ccccc1)/C=N/n1c(-c2ccncc2)n[nH]c1=S	NCOA1 inh 62.8
OCC1(Cc2cccc(F)c2)CCN(Cc2cccc3nccnc23)CC1	none
O[C@H](COc1cccc(Cl)c1)CN1CCC(C(O)(c2ccccc2)c2ccccc2)CC1	none (no result: NR5A2 inv ag, NCOA1 inh, GalR3 antag, SRC3 inh)
